Assay results taken from PubChem BioAssay (NCI).
The panel holds about 83,000 compounds, 20% with a hit somewhere; the sample as a whole holds those more often.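 For each line, cells grew in 96-well plates with the test compound present at a single concentration for 48 hours.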 Unmarked numbers belong to inactive results. Activity calls are given as the source filed them. The calls were made as follows: active = growth percent below 10; inactive = the rest.

Columns and labels:
Experiment in all cases: NCI-60 one-dose screen, 48 h (100 = growth as untreated, 0 = no growth, -100 = all killed)
Conditions in all cases: 10 µM unless noted
DU-145 prostate = tested on: DU-145 prostate
K-562 leukemia = tested on: K-562 leukemia
MALME-3M melanoma = tested on: MALME-3M melanoma
MDA-MB-231 breast = tested on: MDA-MB-231 breast
RXF 393 renal = tested on: RXF 393 renal
SF-268 CNS = tested on: SF-268 CNS
SF-295 CNS = tested on: SF-295 CNS
SF-539 CNS = tested on: SF-539 CNS
UACC-257 melanoma = tested on: UACC-257 melanoma
HCT-15 colon = tested on: HCT-15 colon
HT29 colon = tested on: HT29 colon
SNB-75 CNS = tested on: SNB-75 CNS
SNB-19 CNS = tested on: SNB-19 CNS
U251 CNS = tested on: U251 CNS
PC-3 prostate = tested on: PC-3 prostate
SK-MEL-5 melanoma = tested on: SK-MEL-5 melanoma
UACC-62 melanoma = tested on: UACC-62 melanoma
LOX IMVI melanoma = tested on: LOX IMVI melanoma
SK-MEL-28 melanoma = tested on: SK-MEL-28 melanoma

SMILES | growth (DU-145 prostate) | growth (K-562 leukemia) | growth (MALME-3M melanoma) | growth (MDA-MB-231 breast) | growth (RXF 393 renal) | growth (SF-268 CNS) | growth (SF-295 CNS) | growth (SF-539 CNS) | growth (UACC-257 melanoma) | growth (HCT-15 colon) | growth (HT29 colon) | growth (SNB-75 CNS) | growth (SNB-19 CNS) | growth (U251 CNS) | growth (PC-3 prostate) | growth (SK-MEL-5 melanoma) | growth (UACC-62 melanoma) | growth (LOX IMVI melanoma) | growth (SK-MEL-28 melanoma)
Cc1c2c(cn1Cc1ccccc1)CCc1cn(C)nc1-2 | 111% | 58.1% | 101% | 89.5% | 83.9% | 102% | 57.7% | 83.1% | 79.3% | 95.1% | 98% | 95.9% | 105% | 97.2% | 71.4% | 53.5% | 70.4% | 85.2% | 104%
COc1cc2c(O)n(CCCn3ccnc3)c3c4cnc5cccc(c(=O)c3c2cc1OC)c54 | 19.2% | 11.6% | 67.1% | 51.2% | 39.5% | 36.4% | 21.4% | 22.1% | 45.2% | 95.2% | 33.8% | 52% | 33.8% | 14% | 28.2% | 24.9% | – | 3.76% (active) | 79.6%
COc1ccc(C(=O)/C=C/c2cc3c(c(OC)c2)OCC(=O)N3)cc1 | -20.7% (active) | 7.5% (active) | 88.4% | 67.7% | 49.7% | 21.4% | 88.7% | 7.09% (active) | 91.6% | 33.4% | 19.2% | 20.7% | 76.1% | 67.6% | 49.6% | 84.2% | 85.3% | 40.1% | 73.1%
Cc1ccc(S(=O)(=O)NN/C(N)=N\S(=O)(=O)c2cc(C)c(Cl)cc2SCc2ccccc2)cc1 | 115% | 57.8% | 76.1% | 92.5% | 8.06% (active) | 102% | 95% | 73.9% | 97.3% | 109% | 107% | 68.3% | 86.9% | 83.9% | 71.6% | 104% | 84.3% | 92% | 94.3%
NS(=O)(=O)c1cn(-c2ncnc3nc[nH]c23)ccc1=O | 103% | 84.6% | 82.9% | 89.3% | 130% | 93.3% | 49.3% | 105% | 138% | 94% | 101% | 75.4% | 97.2% | 102% | 96.1% | 97.6% | 89.7% | 99.9% | 105%
Fc1ccc(Nc2nc(Nc3ccc(-c4nc5ccccc5[nH]4)cc3)c3cn[nH]c3n2)cc1 | 54.3% | -28.7% (active) | 107% | 22.2% | 76.2% | 75.1% | 92.6% | 85.5% | 101% | -41.2% (active) | -8.84% (active) | 83.3% | 87.6% | 33.5% | 76.6% | 78.8% | 84.9% | – | 51.7%
Clc1ccc(-c2cn(-c3ccccc3)c(-c3ccccc3)n2)cc1 | 93.9% | 18.4% | 111% | 98.9% | 132% | 96.9% | 98.8% | 102% | 173% | 79.4% | 85.3% | 87.7% | 79.1% | 78.2% | 59.4% | 85.9% | 92.2% | 95.8% | 93.8%
CC1=NN(c2cccc(Cl)c2)C(=O)/C1=C\c1cn(CC(O)CN2CCCCC2)c2ccccc12 (stereo not drawn) | 96.7% | 28.9% | 32.9% | 41.4% | 67.1% | 72.6% | 62.4% | 96.1% | -82.1% (active) | 36.8% | -57.3% (active) | 87.2% | 84.2% | 36.5% | 62.3% | 55.5% | -47.4% (active) | 11% | -28.1% (active)
CCCCCCCCCCCCCCCCCC1=NCCN1C(=O)OCCO | -3.11% (active) | 1.39% (active) | 94% | -25.6% (active) | 49.8% | 31.4% | 23.3% | -25.7% (active) | 62.9% | -8.42% (active) | -47.6% (active) | 45.1% | 75.9% | -46% (active) | 28.4% | 80.3% | 59.6% | 27.8% | 61.3%
O=C(/C=C/c1ccccc1)c1ccc2ccccc2c1 | 105% | 56.9% | 95.9% | 94.3% | 96.5% | 94.8% | 107% | 99.2% | 87.9% | 48.5% | 54.7% | 107% | 99.3% | 93.2% | 90.1% | 92% | 92.6% | 89.3% | 108%
O=C1CC(c2ccc3c(c2)OCO3)Nc2cc3c(cc21)OCO3 (stereo not drawn) | 15.3% | 10.2% | 75.2% | 24.7% | -11.2% (active) | 44% | 7.59% (active) | 6.5% (active) | 39.6% | 14% | 1.47% (active) | 14.3% | 28.3% | 7.39% (active) | 17.7% | 1.16% (active) | 21% | 25.3% | 65.6%
COc1ccc(C2CC(c3ccc4ccccc4c3)=NN2c2nc(O)c(C3=c4cc(Cl)ccc4=NC3=O)s2)cc1 (stereo not drawn) | -20.7% (active) | -27.2% (active) | -54.3% (active) | -38.6% (active) | -67.3% (active) | -33.6% (active) | -61.9% (active) | -52.5% (active) | -50.8% (active) | -33.4% (active) | -46.5% (active) | -51.5% (active) | 3.08% (active) | -94.6% (active) | -44.4% (active) | -95.2% (active) | -46.5% (active) | -75.7% (active) | -18.8% (active)
CCCCn1c(=O)[nH]c(N)c(C(c2ccc(F)cc2)c2c(N)[nH]c(=O)n(CCCC)c2=O)c1=O | 79.1% | 52.9% | 87.7% | 62.9% | 65.5% | 54.1% | 56.8% | 75.3% | 65.9% | 95.7% | 66.4% | 62.2% | 74% | 65.3% | 53.9% | 36.7% | 55.6% | – | 74.7%
Cc1ccc(O)c(C(=O)c2ccccc2Cl)c1 | 126% | 91.4% | 106% | 109% | 104% | 104% | 94.6% | 96% | 108% | 99.5% | 108% | 79.3% | 109% | 98.5% | – | 97.6% | 101% | 101% | 105%
CC(=O)Nc1ccc(C(=O)/C=C/c2ccccc2)cc1 | 89.8% | 79.9% | 104% | 93.2% | 97.4% | 85.4% | 104% | 96.6% | 70.3% | 77.3% | 44.6% | 75.9% | 80.5% | 76.3% | 84.3% | 91.5% | 90% | 61.8% | 93.4%
COC1(CC[C@@H](C)COC2OC(CO)C(O)C(O)C2O)O[C@H]2C[C@H]3[C@@H]4CC=C5C[C@@H](OC6OC(CO)C(OC7OC(C)C(O)C(O)C7O)C(O)C6OC6OC(C)C(O)C(O)C6O)CC[C@]5(C)[C@H]4CC[C@]3(C)[C@H]2[C@@H]1C (stereo partly drawn) | -96.2% (active) | -22.9% (active) | -87.3% (active) | -70% (active) | -78.1% (active) | -90.7% (active) | -81.9% (active) | -99% (active) | -47.4% (active) | -88.7% (active) | -76.6% (active) | -70.5% (active) | -64.1% (active) | -98.1% (active) | – | -65.1% (active) | -92.1% (active) | -95.9% (active) | -95.7% (active)
O=C(Nc1cccc2[nH]c(C(F)(F)F)nc12)c1cc(Cl)ccc1Cl | 53.7% | 19.8% | 16.1% | 40.6% | 41.1% | 44.6% | 29.2% | 52.9% | 28.7% | 29.2% | 52.1% | 75.6% | 32.3% | 15.8% | 15.5% | -47.5% (active) | 20.5% | 38.1% | 44.3%
